39 molecules from PubChem BioAssay (NCATS) can be followed below.

Molecules are shown by their SMILES. Inconclusive results are not listed. Unmarked numbers belong to inactive results. Calls of active or inactive are those of the source. The call rests on the fitted dose curve; in most records, active means well fitted inhibition curve with a large enough effect; inconclusive means small, poorly fitted or top-dose-only effect; inactive means flat fitted curve, though single readings scatter.
On the % scale 0 is the no-effect control and ±100 the full control effect; potency means the concentration at half of the fitted maximal effect.

This assay is described as follows: P-glycoprotein substrates identified in KB-8-5-11 adenocarcinoma cell line, qHTS therapeutic library screen (AID 1346987). Further: nearly all actives have a fitted effect of over 65% in size. The settings on record: KB-8-5-11 (P-gp overexpressing) viability, CellTiter-Glo, 72 h; series mostly up to 44.5 µM; activity change, negative = cytotoxicity: at the top concentration. The gist of the method: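 KB-8-5-11: colchicine-selected sub-line of KB-3-1 over-expressing P-gp; assay medium lacked colchicine. 72 h drug exposure at 37 degree C, CellTiter-Glo.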
On the technique in general: In qHTS, concentration-response curves come from the screen itself.
As for `C[C@@H]1O[C@@H](O[C@@H]2[C@@H](O)[C@@H](O[C@]3(CO)O[C@H](CO)[C@@H](O)[C@@H]3OC(=O)/C=C/c3ccc(O)cc3)O[C@H](CO)[C@H]2OC(=O)/C=C/c2ccc(O)cc2)[C@H](O)[C@H](O)[C@H]1O[C@@H]1O[C@@H](C)[C@H](O[C@@H]2OC[C@](O)(CO)[C@H]2O)[C@@H](O)[C@H]1O`, the activity change, negative = cytotoxicity was 9.01% [at 9.29 µM].
Turning to `C/C=C1\[C@H](O[C@@H]2O[C@H](CO)[C@@H](O)[C@H](O)[C@H]2O)OC=C(C(=O)OC)[C@H]1CC(=O)OC[C@H]1O[C@@H](OCCc2ccc(O)cc2)[C@H](O)[C@@H](O)[C@@H]1O`, the “activity change, negative = cytotoxicity” value was -0.742% [at 17.3 µM].
As for `C[C@@H]1C(=O)O[C@H]2[C@@H](O)C34[C@H]5C[C@@H](C(C)(C)C)C36[C@@H](OC(=O)[C@@H]6O)O[C@@]4(C(=O)O5)[C@@]12O` (some centres undefined), the “activity change, negative = cytotoxicity” value is -8.69%.
Turning to `Cc1cccc(C)c1-n1c(=O)c2cnc(Nc3ccc(N4CCN(C)CC4)cc3)nc2n2c3ccccc3nc12`, the Potency is 0.92 µM (active).
Turning to `COC(=O)C[C@H]1C(C)(C)[C@H](OC(=O)C(C)C)[C@@]2(O)C(=O)[C@]1(C)C1CC[C@]3(C)C(CC(=O)O[C@H]3c3ccoc3)[C@]13O[C@@H]32` (some centres undefined), the “outcome” value was “inactive [at 17.3 µM]”.
On to `C=C1C(=O)O[C@H](CCC)[C@H]1C(=O)O`, for which the call was inactive.
For the molecule `Cc1ccc([N+](=O)[O-])cc1S(=O)(=O)N(C)/N=C/c1cnc2ccc(Br)cn12`, the Potency was 0.231 µM (active).
Regarding `C=CC1(C)CC(OC(=O)/C(C)=C\COC(C)=O)C(C(=C)C(=O)O)C(O)C1C(=C)CO` (centres undefined), the “activity change, negative = cytotoxicity” value is 2.76% [at 17.3 µM].
Still for that read-out and setting: to `OCCc1ccc(O[C@@H]2O[C@H](CO)[C@@H](O)[C@H](O)[C@H]2O)cc1` belongs 5.3%.
For `CN1CCN(Cc2ccc(-c3cnc4[nH]cc(-c5ccc6[nH]ccc6c5)c4c3)cc2)CC1`, the Potency was 7.31 µM (active).
`C[C@@]1(O)[C@H](O)[C@@H](CO)O[C@H]1n1ccc(N)nc1=O`: the “activity change, negative = cytotoxicity” value was 6.21%.
For the molecule `COC(=O)C1(C)CCC2(C(=O)O)CCC3(C)C(=CCC4C5(C)CC(O)C(OC6OCC(O)C(O)C6O)C(C)(CO)C5CCC43C)C2C1` (centres undefined), the “outcome” value was “inactive [at 17.3 µM]”.
For the molecule `CN(C)c1nc(NC2CCC(NC(=O)c3ccc(F)c(F)c3)CC2)nc2ccccc12` (centres undefined), the Potency was 20.6 µM (active).
Take `C[C@H](C(=O)NC1CCCC1)N(C(=O)Cn1nnc(-c2ccc3c(c2)OCO3)n1)C1CCCCC1`: the “activity change, negative = cytotoxicity” value was -20.8%.
For the molecule `COc1cc2c(cc1O)CC[C@H]1[C@@H]2CC[C@]2(C)[C@H](O)CC[C@@H]12`, the Potency was 1.3 µM (active).
As to `C[C@@H]1C[C@@H](O)[C@@]23CO[C@@H](O)[C@@H]2CCC[C@@H]3[C@@]12C[C@@H](c1ccoc1)OC2=O`, the result was inactive.
`C=C(C)C1Cc2cc(C(=O)OC3OC(CO)C(O)C(O)C3O)ccc2O1` (centres undefined): the “activity change, negative = cytotoxicity” value was 3.68%.
In the case of `CCOC(=O)c1sc(NC(=O)[C@H](C(C)C)n2c(=O)[nH]c3ccccc3c2=O)nc1C`, the “activity change, negative = cytotoxicity” value is -7.48%.
`CC(C)(C)OC(=O)N1CCC(OCc2nc(-c3ccncc3)no2)CC1`: the “activity change, negative = cytotoxicity” value was -0.687%.
Regarding `COc1cc(O)cc(C)c1C(=O)OC1C(CO)OC(OC2C(O)C(O)C(O)C(O)C2O)C(O)C1O` (centres undefined), the “outcome” value is “inactive [at 17.3 µM]”.
For `CN(CCc1ccc(Nc2ncc(-c3cccnc3)s2)cc1)Cc1ccccc1`, the “activity change, negative = cytotoxicity” value is -26.2%.
As for `O=C(Nc1ccc(S(=O)(=O)C(F)(F)F)cc1)C1=CCN(c2ncccc2C(F)(F)F)CC1`, the Potency is 14.6 µM (active).
On the same count and under the same terms, to `CCN1CCN(Cc2ccc(Nc3ncc(F)c(-c4cc(F)c5nc(C)n(C(C)C)c5c4)n3)nc2)CC1` belongs 4.11 µM (active); to `COc1ncc2cc(C(=O)Nc3cc(C(=O)NCc4cccc(Cl)c4)ccc3Cl)c(=O)[nH]c2n1`, 5.8 µM (active).
With `CC(=O)O[C@H]1[C@@H](O)[C@H](O[C@H]2[C@@H]3C=CO[C@@H](O[C@H]4O[C@@H](CO)[C@H](O)[C@@H](O)[C@@H]4O)[C@@H]3[C@@]3(CO)O[C@@H]23)O[C@@H](C)[C@@H]1OC(=O)/C=C/c1ccccc1`, the “outcome” value is “inactive [at 17.3 µM]”.
As to `CC[C@H]1OC(=O)[C@](C)(F)C(=O)[C@H](C)[C@@H](O[C@@H]2O[C@H](C)C[C@H](N(C)C)[C@H]2O)[C@](C)(OC)C[C@@H](C)C(=O)[C@@H](C)[C@H]2N(CCCCn3cc(-c4cccc(N)c4)nn3)C(=O)O[C@]12C`, the “activity change, negative = cytotoxicity” value was -14.7%.
On to `O=C1CCC=CC1(O)C(=O)OCc1ccccc1O[C@@H]1O[C@H](CO)[C@@H](O)[C@H](O)[C@H]1O` (some centres undefined), for which the “activity change, negative = cytotoxicity” value is -6.72% [at 17.3 µM].
Still for that read-out and setting: with `Cc1cccc2c1NC(=O)C2(c1ccc(O)cc1)c1ccc(O)cc1` the figure was -21.4%.
For `C1CCC[C@H]2CCCN3CC[C@@H](CCCCCC[C@@H]4CCCN5CC[C@@H](CC1)O[C@@H]45)O[C@@H]23`, the outcome is “inactive [at 0.0709 µM]”.
Turning to `C/C=C/c1cc(OC)c2c(c1)[C@@H](C)[C@@H](c1ccc(O)c(OC)c1)O2`, the “activity change, negative = cytotoxicity” value is -9.55%.
With `CN(C)c1ccc2c(c1)OC(N)=C(C#N)C2c1cccc(C(F)(F)F)c1` (centres undefined), the Potency was 0.326 µM (active).
For `OC/C=C/C=C/[C@H]1Cc2cc(O)cc(O)c2O1`, the molecule was classed as inactive.
Turning to `CCC(C)C(=O)OC1CC(C)C=C2C=CC(C)C(CCC(O)CC(O)CC(=O)O)C21` (centres undefined), the “activity change, negative = cytotoxicity” value was -12.7% [at 17.3 µM].
Same read-out and setting: with `CC1=C(CCC(C)CC(=O)O)[C@@]2(C)CCCC(C)(C)C2CC1=O` (some centres undefined) the figure was -2.03%; with `CC[C@H]1OC(=O)[C@H](C)[C@@H](O[C@H]2C[C@@](C)(OC)[C@@H](O)[C@H](C)O2)[C@H](C)[C@@H](O[C@@H]2O[C@H](C)C[C@H](N(C)C)[C@H]2O)[C@](C)(O)C[C@@H](C)C(=O)[C@H](C)[C@H]2OC(=O)O[C@@]21C`, 3.48%; with `COC(=O)c1cc(OC)c(O[C@@H]2O[C@@H](C)[C@H](O)[C@@H](O)[C@H]2O)c(OC)c1`, 5.18%.
As to `OC[C@H]1O[C@@H](O[C@H]2[C@H](OCc3ccccc3)O[C@H](CO[C@@H]3OC[C@@H](O)[C@H](O)[C@H]3O)[C@@H](O)[C@@H]2O)[C@H](O)[C@@H](O)[C@@H]1O`, the “activity change, negative = cytotoxicity” value was 1.87% [at 17.3 µM].
In the case of `Cc1ccccc1C#Cc1ccc(CCC(=O)O)cc1`, the “activity change, negative = cytotoxicity” value is -7.83%.
The same measure, in the same setting: with `O=C(Cc1ccc(-c2ccccc2)cc1)NC1CCC1` the figure was 4.74%.
